Assay [1] in a line: NCI Yeast Anticancer Drug Screen. Data for the rad50 strain (AID 155).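 Note: 0% = growth of vehicle-only cultures of the same strain.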 As to conditions: S. cerevisiae rad50 strain growth inhibition; at 50.0 µM; active compounds read high. An outline of the steps: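 Genetically altered yeast (DNA repair pathway); compound treatment; growth inhibition vs vehicle ctrl.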
A short description of assay [2]: NCI Yeast Anticancer Drug Screen. Data for the mec2-1 strain (AID 157). The settings on record: S. cerevisiae mec2-1 strain, at 50.0 µM, active compounds read high. An outline of the steps:
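Test agents were screened against the mec2-1 yeast strain, with defined DNA repair or cell cycle alteration. Growth was scored as inhibition against vehicle-only controls.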

Assay [3] is described as follows: NCI Yeast Anticancer Drug Screen. Data for the sgs1 mgt1 strain (AID 161).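 Note: 0% = growth of cultures given vehicle only.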 The settings on record: S. cerevisiae sgs1 mgt1 strain, at 50.0 µM, active compounds read high. Summed up:
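Genetically altered yeast, compound exposure, growth inhibition relative to vehicle.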

Assay [4] in a line: NCI Yeast Anticancer Drug Screen. Data for the cln2 rad14 strain (AID 165).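 Note: 0% = growth equal to vehicle treated cultures.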 The settings on record: S. cerevisiae cln2 rad14 strain, at 50.0 µM, active compounds read high. An outline of the steps: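 Growth of compound-exposed yeast (cln2 rad14 genotype) measured and expressed as inhibition relative to vehicle.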
The nature of assay [5]: NCI Yeast Anticancer Drug Screen. Data for the bub3 strain (AID 167). The settings on record: S. cerevisiae bub3 mutant strain, at 50.0 µM, active compounds read high. An outline of the steps: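 Yeast carrying a defined mutation is treated with each compound, and growth is compared with that of vehicle-exposed cells to give inhibition.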
Assay [6] can be described thus: NCI Yeast Anticancer Drug Screen. Data for the mlh1 rad18 strain (AID 175). As to conditions: S. cerevisiae mlh1 rad18 strain growth inhibition; at 50.0 µM; active compounds read high. Summed up: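 In this whole-cell yeast screen, a strain with altered DNA damage repair is challenged with compound, and its growth is measured against matched vehicle-treated controls.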

“And” between values parts separate entries of the source, which are not always exact repeats. Identical values can stand only once. This is part of a sample that, as a whole, favours compounds with a hit. Of some 79,000 tested, about 15% had one in any assay. Values without a mark were called inactive. The source made the active and inactive calls. Cut-off read from the data, not from the text of the source: active = growth inhibition above about 70%; inactive = the rest.

For `CCN(CC)C1=C(N(CC)CC)C(N(CC)CC)=C(N(CC)CC)C1=O.[C-]#[O+].[C-]#[O+].[C-]#[O+].[Fe]`, the growth inhibition was -45.6% in assay [1]; -13.2% in assay [2]; -22.1% in assay [3]; -2.65% in assay [4]; -16.6% in assay [5]; -33.8% in assay [6].

In the case of `CC1(C)N=C(N)N=C(N)N1c1ccc(CCc2ccc(S(=O)(=O)F)c(Cl)c2)c(Cl)c1`, the growth inhibition in assay [1] is 99.2% (active); in assay [2], 99.7% (active); in assay [3], 99.8% (active); in assay [4] it was 98.7% (active); in assay [5], 99.2% (active); in assay [6] it was 99.7% (active).

Take `C=CC[As](=O)(O)c1ccccc1Cl`: the growth inhibition in assay [1] was 96% (active); in assay [2] it was 99.5% (active); in assay [3], 99.5% (active); in assay [4] it was 84.2% (active); in assay [5] it was 98.3% (active); in assay [6] it was 99% (active).

Consider `OC[CH2][Hg][I]`, for which the growth inhibition in assay [1], in assay [2], in assay [3], in assay [4], in assay [5] and in assay [6] was 99.8% (active) throughout.

Take `CC(C)OP(=S)(OC(C)C)SSSP(=S)(OC(C)C)OC(C)C`: the growth inhibition in assay [1] was 14.2%; in assay [2] it was 3.75%; in assay [3] it was 1.95%; in assay [4] it was -3.1%; in assay [5], 12.7%; in assay [6], 6.25%.

Regarding `COc1ccc2[nH]cc(CCN)c2c1`, the growth inhibition in assay [1] is 3.95%; in assay [2] it was -12.4%; in assay [3], -13.5%; in assay [4], -10.4%; in assay [5] it was 3.6%; in assay [6] it was -24.1%.

Take `CC(C)CCON=C(N)N`: the growth inhibition in assay [1] is -23.8%; in assay [2] it was -2.25%; in assay [3], -13.7%; in assay [4], -40%; in assay [5] it was -5.6%; in assay [6], 2.55%.

As to `CC(Br)C(=O)NC(C)C(=O)O` (configuration not stated), the growth inhibition in assay [1] is -19.6% and -15.2%; in assay [2] it was -16.6% and -19.9%; in assay [3] it was -12.4%; in assay [4], 5.75%; in assay [5] it was -17.6%; in assay [6] it was -28.6% and -21.2%.

Take `Cn1c(O)c(N=O)c(=O)n(C)c1=O`: the growth inhibition in assay [1] was 29.4% and 20.9%; in assay [2], 9.85% and -9.05%; in assay [3], -0.6% and 8.4%; in assay [4], 7.75% and -1.1%; in assay [5], -9.85% and -6.3%; in assay [6] it was -13.7% and 13.4%.

For the molecule `O=S(=O)(c1ccccc1)N1C2CCCC21` (configuration not stated), the growth inhibition is 14.1% in assay [1]; 2.55% in assay [2]; 7.05% in assay [3]; -2.75% in assay [4]; 7.5% in assay [5]; -21.5% in assay [6].

For the molecule `CN(C)c1ccccc1CN1CCCN(Cc2ccccc2N(C)C)C1c1ccc(N(CCCl)CCCl)cc1`, the growth inhibition in assay [1] is 92.4% (active); in assay [2] it was 40.4%; in assay [3], 93.5% (active); in assay [4], 57.4%; in assay [5] it was 15.1%; in assay [6] it was 90.8% (active).

For `Nc1ccc(Cl)c(C(F)(F)F)c1`, the growth inhibition in assay [1] is 0.85%; in assay [2], -16.6%; in assay [3], -12.1%; in assay [4], -18.4%; in assay [5], -1%; in assay [6], 2.6%.

For `COc1cc(CC(N)Cc2c[nH]c3ccccc23)cc(OC)c1OC` (configuration not stated), the growth inhibition in assay [1] is -5.2%; in assay [2], -5.8%; in assay [3] it was -4.85%; in assay [4], 24.6%; in assay [5], -25.3%; in assay [6], -3.35%.

With `CC1(C)C=C(NC(=O)N2CC2)C(C)(C)N1O`, the growth inhibition was 12.7% in assay [1]; 11.3% in assay [2]; -2% in assay [3]; 9.75% in assay [4]; 34.8% in assay [5]; 1.45% in assay [6].

Consider `CCOS(=O)OCC`, for which the growth inhibition in assay [1] is 19%; in assay [2], 0.35%; in assay [3], -26.1%; in assay [4], 17.9%; in assay [5], 17.6%; in assay [6] it was 9.2%.

As to `CCOC(=O)C(C)(C)C(OP(=S)(OCC)OCC)=C(C)C`, the growth inhibition was 4.6% in assay [1]; 12.4% in assay [2]; 12.7% in assay [3]; 23.8% in assay [4]; 18% in assay [5]; 7.15% in assay [6].

With `Cc1nc([N+](=O)[O-])c([N+](=O)[O-])n1CC(O)CCl` (configuration not stated), the growth inhibition in assay [1] is 3.85%; in assay [2] it was -12.4%; in assay [3], 4.2%; in assay [4], 14.9%; in assay [5], -28.1%; in assay [6], 20.4%.

In the case of `O=[N+]([O-])c1ccc(CCl)cc1`, the growth inhibition is 16.4% in assay [1]; 30.5% in assay [2]; 10.7% in assay [3]; -15% in assay [4]; -23.9% in assay [5]; 26.6% in assay [6].

With `CC(NC(=O)C(c1ccccc1)c1ccccc1)C(=O)O` (configuration not stated), the growth inhibition in assay [1] was 2.35%; in assay [2], 12.6%; in assay [3] it was -1.5%; in assay [4] it was -17.2%; in assay [5] it was 1.4%; in assay [6], 14.9%.

Regarding `Oc1cc(Br)c(O)c(Br)c1`, the growth inhibition was 10.3% in assay [1]; 42.8% in assay [2]; 29.9% in assay [3]; -11% in assay [4]; 36.4% in assay [5]; 41.8% in assay [6].

For the molecule `CCCC(=O)OCC[N+](C)(C)C`, the growth inhibition in assay [1] is -1.35% and 12.7%; in assay [2] it was -21.9% and -18.6%; in assay [3] it was -10.7% and 25.4%; in assay [4] it was 18.9% and 5.95%; in assay [5], -12.1% and 6.6%; in assay [6] it was 4.05% and 18.2%.

Take `N#CC(C#N)=Cc1ccco1`: the growth inhibition in assay [1] was -7.95%; in assay [2] it was 6.15%; in assay [3], 24.7%; in assay [4], -42.4%; in assay [5] it was -3.85%; in assay [6], 5.5%.
